Experimental data published in PubChem BioAssay (NCI).
About 83,000 compounds went through this panel and 20% of them were active in at least one assay; those are over-represented in the sample as a whole.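 Each cell line was grown in a 96-well plate and treated with one concentration of compound for 48 hours. Values below 10 were considered active.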 A number with no mark means an inactive call. Active and inactive are the calls of the source.

Key:
Experiment in all cases: NCI-60 one-dose screen, 48 h (100 = growth as untreated, 0 = no growth, -100 = all killed)
Conditions in all cases: 10 µM unless noted
NCI-H23 lung = tested on: NCI-H23 lung
NCI-H322M lung = tested on: NCI-H322M lung
HOP-62 NSCLC = tested on: HOP-62 NSCLC
NCI-H460 lung = tested on: NCI-H460 lung
HOP-92 NSCLC = tested on: HOP-92 NSCLC
NCI-H522 lung = tested on: NCI-H522 lung
A549/ATCC NSCLC = tested on: A549/ATCC NSCLC
786-0 renal = tested on: 786-0 renal
COLO 205 colon = tested on: COLO 205 colon
DU-145 prostate = tested on: DU-145 prostate
K-562 leukemia = tested on: K-562 leukemia
MALME-3M melanoma = tested on: MALME-3M melanoma
MDA-MB-231 breast = tested on: MDA-MB-231 breast
RXF 393 renal = tested on: RXF 393 renal
SF-268 CNS = tested on: SF-268 CNS
SF-295 CNS = tested on: SF-295 CNS
SF-539 CNS = tested on: SF-539 CNS
UACC-257 melanoma = tested on: UACC-257 melanoma
M14 melanoma = tested on: M14 melanoma
NCI-H226 lung = tested on: NCI-H226 lung

Compound | growth (NCI-H23 lung) | growth (NCI-H322M lung) | growth (HOP-62 NSCLC) | growth (NCI-H460 lung) | growth (HOP-92 NSCLC) | growth (NCI-H522 lung) | growth (A549/ATCC NSCLC) | growth (786-0 renal) | growth (COLO 205 colon) | growth (DU-145 prostate) | growth (K-562 leukemia) | growth (MALME-3M melanoma) | growth (MDA-MB-231 breast) | growth (RXF 393 renal) | growth (SF-268 CNS) | growth (SF-295 CNS) | growth (SF-539 CNS) | growth (UACC-257 melanoma) | growth (M14 melanoma) | growth (NCI-H226 lung)
Cc1c(N)ccc(-c2ccc(N)c(C)c2S(=O)(=O)O)c1S(=O)(=O)O | 98% | 108% | 107% | 112% | 86.1% | 101% | 117% | 106% | 111% | 111% | 101% | 127% | 109% | 118% | 109% | 117% | 126% | 115% | 108% | –
C=C1C(=O)O[C@H]2[C@H]1CC/C(Cn1cc(-c3cc(C)c(C)cc3C)nn1)=C\CC[C@@]1(C)O[C@@H]21 | -61.3% (active) | 68.3% | 55.7% | 36.5% | -79% (active) | -64.2% (active) | 26% | -77.5% (active) | -70.5% (active) | -100% (active) | -10.7% (active) | -79.8% (active) | -73.7% (active) | – | -54.5% (active) | 59.8% | -82.9% (active) | – | -57.3% (active) | –
CCc1ccc(/C=C/c2ccc(O)c3ncccc23)[n+](C)c1 | 21% | 48.7% | – | 17.2% | 83.6% | 1.23% (active) | 18.3% | 89.4% | 70.9% | 42.8% | – | 63.5% | 90.9% | – | 47.7% | 58.5% | 62.7% | – | 47.6% | 24.2%
CC#CC(=O)N1CCC[C@H]1c1nc(-c2ccc(C(=O)Nc3ccccn3)cc2)c2c(N)nccn12 | 96.4% | 76.6% | 68.9% | 90.4% | 76.9% | 37.1% | 48.6% | 92.3% | 81.6% | 89.1% | 77.2% | 99% | 90.3% | 93.3% | 79.5% | 89.9% | 95.4% | 57.7% | 83.1% | –
NC1=Nc2ccccc2N(O)N1 | 102% | 96.8% | 80.9% | 110% | 107% | 71.7% | 74.3% | 101% | 105% | 113% | 96.7% | 97% | 102% | – | 98.1% | 102% | 96.3% | – | 103% | –
CC(C)OP(=O)(CCC(=O)c1c[nH]c2ccccc12)OC(C)C | 96.8% | 103% | – | 114% | 95.5% | 86.9% | 68.7% | 109% | 103% | 116% | 95.6% | 97.2% | 106% | 114% | 101% | 104% | 97.4% | – | 98.4% | –
CN(N)c1nc2sc3c(c2c(=O)[nH]1)CCCC3 | 93.5% | 96.9% | 76.6% | 104% | 107% | 89.2% | 81.1% | 98.2% | 100% | 101% | 109% | 88.7% | 102% | 108% | 95.9% | 93% | 98.7% | – | 98.7% | –
CNC(=O)c1cc(Oc2ccc(NC(=O)Nc3ccc(Cl)c(C(F)(F)F)c3)c(F)c2)ccn1 | – | -13.4% (active) | -48.1% (active) | -35.4% (active) | -20.1% (active) | -69.3% (active) | -2.14% (active) | 3.58% (active) | -59% (active) | 14.9% | -3.75% (active) | -36.3% (active) | -57.2% (active) | -31.3% (active) | -30.6% (active) | -47.4% (active) | -71.7% (active) | -50.3% (active) | -28.1% (active) | -16.8% (active)
